{"source": "PubChem BioAssay (NCATS)", "note": "Results filed as inconclusive are left out. Activity calls are given as the source filed them. The call rests on the fitted dose curve; in most records, active means well fitted inhibition curve with a large enough effect; inconclusive means small, poorly fitted or top-dose-only effect; inactive means no such curve, though single readings can be large or run the other way. Potency means the concentration at half of the fitted maximal effect.", "data": [{"assay": "qHTS assay for measurement of the activity of small molecule inhibitors on Zika virus induced Caspase-3 activity in human astrocytoma cells (AID 1224859);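 on activity change, negative = inhibition: plate controls were ZIKV-infected untreated cells for no effect and uninfected cells for full effect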", "conditions": "SNB-19 ZIKV-induced caspase-3/7, luminescence, 6 h; series mostly up to 45.7 µM; activity change, negative = inhibition: at the top concentration", "method_in_brief": "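In SNB-19 cells plated at 250 cells/well and grown 16-20 h, compounds were applied 1 h before ZIKV (2 FFU/cell). Six hours later caspase-3/7 luminescence was recorded.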", "values": [{"smiles": "CCOC(=O)Nc1ccc(NCc2ccc(F)cc2)cc1N", "activity change, negative = inhibition": "-2.1% (inactive)"}, {"smiles": "CC(C)N[C@@H]1CCn2c(=O)[nH]c3cccc(c32)[C@@H]1O", "activity change, negative = inhibition": "11.2% (inactive)"}, {"smiles": "CC(=O)O[C@@]12CO[C@H]1C[C@H](O)[C@@]1(C)C(=O)[C@H](O)C3=C(C)[C@@H](O)C[C@@](O)([C@@H](OC(=O)c4ccccc4)[C@@H]21)C3(C)C", "activity change, negative = inhibition": "2.33% (inactive)"}, {"smiles": "c1cc2c(cc1[C@H]1OC[C@H]3[C@H]1CO[C@H]3c1ccc3c(c1)OCO3)OCO2", "activity change, negative = inhibition": "12.2% (inactive)"}, {"smiles": "COCC1(CO)C(=O)C2CCN1CC2", "note": "(stereo not drawn)", "activity change, negative = inhibition": "-3.38% (inactive)"}, {"smiles": "CCOC(=O)c1c(C(C#N)=CN)c2ccc(Cl)c(Cl)c2n1C", "activity change, negative = inhibition": "-7.47% (inactive)"}, {"smiles": "N=c1c2c(-c3ccccc3)c(-c3ccccc3)n(Cc3ccccc3)c2ncn1C1CCC(O)CC1", "note": "(stereo not drawn)", "activity change, negative = inhibition": "32.8% (inactive)"}, {"smiles": "C[C@@H]1CC[C@@]2(OC1)O[C@H]1C[C@H]3[C@@H]4CC=C5C[C@@H](O[C@@H]6O[C@H](CO)[C@@H](O[C@@H]7O[C@@H](C)[C@H](O)[C@@H](O)[C@@H]7O)[C@H](O)[C@@H]6O[C@@H]6O[C@@H](C)[C@H](O)[C@@H](O)[C@@H]6O)CC[C@]5(C)[C@@H]4CC[C@]3(C)[C@@H]1[C@H]2C", "activity change, negative = inhibition": "-34.6% (inactive)"}, {"smiles": "CC1=C(O)C(=O)C=C2C1=CC=C1[C@@]2(C)CC[C@@]2(C)[C@@H]3C[C@](C)(C(=O)O)CC[C@]3(C)CC[C@]12C", "activity change, negative = inhibition": "3.21% (inactive)"}, {"smiles": "O=S(=O)(CC1CS1)c1ccc(Oc2ccccc2)cc1", "note": "(stereo not drawn)", "activity change, negative = inhibition": "41.7% (inactive)"}, {"smiles": "CC[C@H]1C=CC=CC[C@@H](C)[C@H](O)[C@@](C)(O)C(=O)[C@@H](C)[C@H](O)[C@@H](C)C(=O)[C@@H](C)[C@H](O)[C@@H](C)C=CC(=O)O[C@@H]2[C@@H](C)[C@H](CC1)O[C@]1(CC[C@H](C)[C@H](C[C@@H](C)O)O1)[C@H]2C", "activity change, negative = inhibition": "77.1% (inactive)"}, {"smiles": "Oc1ccc2c3c1O[C@H]1c4[nH]c5c(c4C[C@@]4(O)[C@@H](C2)N(CC2CC2)CC[C@]314)C[C@@]1(O)[C@H]2Cc3ccc(O)c4c3[C@@]1(CCN2CC1CC1)[C@H]5O4", "Potency": "inactive"}, {"smiles": "O=C(Nc1ccncc1)C(=O)c1cn(Cc2ccc(Cl)cc2)c2ccccc12", "activity change, negative = inhibition": "39.1% (inactive)"}, {"smiles": "O=C1C=CC[C@@H]2[C@H]3CCCN4CCC[C@@H](CN12)[C@@H]34", "Potency": "3320 nM (active)"}, {"smiles": "O=c1cccc2n1CC1CNC[C@H]2C1", "activity change, negative = inhibition": "25.2% (inactive)"}, {"smiles": "O=C(O)CNC(=O)c1c(O)c2ccccc2n(Cc2ccccc2)c1=O", "activity change, negative = inhibition": "26.1% (inactive)"}, {"smiles": "C[C@](O)(COc1ccc(C#N)cc1)C(=O)Nc1ccc(C#N)c(C(F)(F)F)c1", "activity change, negative = inhibition": "-16.9% (inactive)"}, {"smiles": "Cc1c(C(=O)Nc2cccc(C(F)(F)F)c2)cc(-c2ccccc2)n1CCCN1CCOCC1", "activity change, negative = inhibition": "12.7% (inactive)"}, {"smiles": "CC(=Cc1csc(C)n1)[C@@H]1C[C@H]2O[C@]2(C)CCC[C@H](C)[C@@H](O)[C@@H](C)C(=O)C(C)(C)[C@@H](O)CC(=O)O1", "activity change, negative = inhibition": "-18% (inactive)"}, {"smiles": "CCCCCC[C@H]1C(=O)O[C@H](C)[C@H](NC(=O)c2cccc(NC=O)c2O)C(=O)O[C@@H](C)[C@@H]1OC(=O)CC(C)C", "activity change, negative = inhibition": "-0.761% (inactive)"}, {"smiles": "Cc1c(C(=O)c2cccc3ccccc23)c2cccc3c2n1[C@H](CN1CCOCC1)CO3", "activity change, negative = inhibition": "4.36% (inactive)"}, {"smiles": "CC(O)=C(C#N)C(=O)Nc1cc(Br)ccc1Br", "activity change, negative = inhibition": "60.9% (inactive)"}, {"smiles": "C1=C2CCCN[C@H]2[C@@H]2C[C@H]1[C@@H]1CCCCN1C2", "activity change, negative = inhibition": "16.9% (inactive)"}, {"smiles": "CCC(=O)OC1CCC2C3CCC4=CC(=O)CC[C@@]4(C)C3CC[C@]12C", "note": "(stereo partly drawn)", "activity change, negative = inhibition": "28.6% (inactive)"}, {"smiles": "NC1CC1c1ccccc1", "note": "(stereo not drawn)", "Potency": "inactive"}, {"smiles": "C[C@@H]1O[C@@H](O[C@@H]2C=C3CC[C@@H]4[C@@H](CC[C@]5(C)[C@H](c6ccc(=O)oc6)CC[C@@]45O)[C@@]3(C)CC2)[C@H](O)[C@H](O)[C@H]1O", "activity change, negative = inhibition": "9.36% (inactive)"}, {"smiles": "O=c1[nH]c2ccc(Cl)cc2c(N[C@@H]2CN3CCC2CC3)c1-c1nc2ccccc2[nH]1", "activity change, negative = inhibition": "193% (inactive)"}, {"smiles": "c1ccc(CCCN2CCN(CCOC(c3ccccc3)c3ccccc3)CC2)cc1", "Potency": "inactive"}, {"smiles": "CN1CCN(c2ccc([N+](=O)[O-])c3no[n+]([O-])c23)CC1", "activity change, negative = inhibition": "12.9% (inactive)"}, {"smiles": "C#CC1(O)CCC2C3CCC4=CC(=O)CCC4(C)C3CCC21C", "note": "(stereo not drawn)", "activity change, negative = inhibition": "-4.34% (inactive)"}, {"smiles": "C[C@]12COC(=O)C[C@@H]1CC[C@@H]1[C@H]2CC[C@@]2(C)[C@H]1CC[C@]2(C)O", "activity change, negative = inhibition": "25.1% (inactive)"}, {"smiles": "CC(C)[C@H]1C(=O)N[C@H](CO)Cc2c[nH]c3cccc(c23)N1C", "activity change, negative = inhibition": "-31.9% (inactive)"}, {"smiles": "C[C@@]12OC(=O)[C@]1([C@@H](O)[C@@H]1C=CCCC1)NC(=O)[C@H]2CCCl", "activity change, negative = inhibition": "13.8% (inactive)"}, {"smiles": "CCNC(=O)C[C@@H]1N=C(c2ccc(Cl)cc2)c2cc(OC)ccc2-n2c(C)nnc21", "activity change, negative = inhibition": "-1.96% (inactive)"}, {"smiles": "CC(=Cc1csc(C)n1)[C@@H]1C[C@H]2O[C@@H]2CCC[C@H](C)[C@@H](O)[C@@H](C)C(=O)C(C)(C)[C@@H](O)CC(=O)O1", "activity change, negative = inhibition": "-11.9% (inactive)"}, {"smiles": "C[C@]12CCC(=O)C(O)=C1CC[C@@H]1[C@H]3CCC(=O)[C@@]3(C)CC[C@@H]12", "activity change, negative = inhibition": "34.4% (inactive)"}]}, {"assay": "qHTS Screen of the MIPE 4.0 Collection Against Ewings Sarcoma (RDES) (AID 1259252); further: nearly all actives have a fitted effect of over 35% in size;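 on viability (percent of control): 100% = DMSO-treated cells and 0% = medium-only wells without cells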", "conditions": "RD-ES Ewing sarcoma viability, CellTiter-Glo, 48 h; series mostly up to 45.8 µM; viability (percent of control): at the top concentration", "method_in_brief": "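Viability screen: 48 h incubation at 37C, 95% humidity, 5% CO2 with serially titrated compound, followed by CellTiter-Glo readout.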", "values": [{"smiles": "CC(C)N[C@@H]1CCn2c(=O)[nH]c3cccc(c32)[C@@H]1O", "Potency": "1180 nM (active)"}, {"smiles": "CC(=O)O[C@@]12CO[C@H]1C[C@H](O)[C@@]1(C)C(=O)[C@H](O)C3=C(C)[C@@H](O)C[C@@](O)([C@@H](OC(=O)c4ccccc4)[C@@H]21)C3(C)C", "Potency": "2350 nM (active)"}, {"smiles": "O=C1CCC[C@@H]2[C@H]3CCCN4CCC[C@@H](CN12)[C@@H]34", "viability (percent of control)": "115% (inactive)"}, {"smiles": "COCC1(CO)C(=O)C2CCN1CC2", "note": "(stereo not drawn)", "Potency": "2090 nM (active)"}, {"smiles": "N=c1c2c(-c3ccccc3)c(-c3ccccc3)n(Cc3ccccc3)c2ncn1C1CCC(O)CC1", "note": "(stereo not drawn)", "Potency": "1180 nM (active)"}, {"smiles": "C[C@@H]1CC[C@@]2(OC1)O[C@H]1C[C@H]3[C@@H]4CC=C5C[C@@H](O[C@@H]6O[C@H](CO)[C@@H](O[C@@H]7O[C@@H](C)[C@H](O)[C@@H](O)[C@@H]7O)[C@H](O)[C@@H]6O[C@@H]6O[C@@H](C)[C@H](O)[C@@H](O)[C@@H]6O)CC[C@]5(C)[C@@H]4CC[C@]3(C)[C@@H]1[C@H]2C", "Potency": "4180 nM (active)"}, {"smiles": "CC1=C(O)C(=O)C=C2C1=CC=C1[C@@]2(C)CC[C@@]2(C)[C@@H]3C[C@](C)(C(=O)O)CC[C@]3(C)CC[C@]12C", "Potency": "1320 nM (active)"}, {"smiles": "O=C(Nc1ccncc1)C(=O)c1cn(Cc2ccc(Cl)cc2)c2ccccc12", "Potency": "93.5 nM (active)"}, {"smiles": "O=c1cccc2n1CC1CNC[C@H]2C1", "viability (percent of control)": "100% (inactive)"}, {"smiles": "O=C(O)CNC(=O)c1c(O)c2ccccc2n(Cc2ccccc2)c1=O", "Potency": "14800 nM (active)"}, {"smiles": "C[C@](O)(COc1ccc(C#N)cc1)C(=O)Nc1ccc(C#N)c(C(F)(F)F)c1", "viability (percent of control)": "92.4% (inactive)"}, {"smiles": "Cc1c(C(=O)Nc2cccc(C(F)(F)F)c2)cc(-c2ccccc2)n1CCCN1CCOCC1", "Potency": "13200 nM (active)"}, {"smiles": "CC(=Cc1csc(C)n1)[C@@H]1C[C@H]2O[C@]2(C)CCC[C@H](C)[C@@H](O)[C@@H](C)C(=O)C(C)(C)[C@@H](O)CC(=O)O1", "viability (percent of control)": "13.2% (inactive)"}, {"smiles": "CCCCCC[C@H]1C(=O)O[C@H](C)[C@H](NC(=O)c2cccc(NC=O)c2O)C(=O)O[C@@H](C)[C@@H]1OC(=O)CC(C)C", "Potency": "41.8 nM (active)"}, {"smiles": "C1=C2CCCN[C@H]2[C@@H]2C[C@H]1[C@@H]1CCCCN1C2", "viability (percent of control)": "119% (inactive)"}, {"smiles": "CCC(=O)OC1CCC2C3CCC4=CC(=O)CC[C@@]4(C)C3CC[C@]12C", "note": "(stereo partly drawn)", "viability (percent of control)": "126% (inactive)"}, {"smiles": "C[C@@H]1O[C@@H](O[C@@H]2C=C3CC[C@@H]4[C@@H](CC[C@]5(C)[C@H](c6ccc(=O)oc6)CC[C@@]45O)[C@@]3(C)CC2)[C@H](O)[C@H](O)[C@H]1O", "Potency": "41.8 nM (active)"}, {"smiles": "O=c1[nH]c2ccc(Cl)cc2c(N[C@@H]2CN3CCC2CC3)c1-c1nc2ccccc2[nH]1", "Potency": "1660 nM (active)"}, {"smiles": "C#CC1(O)CCC2C3CCC4=CC(=O)CCC4(C)C3CCC21C", "note": "(stereo not drawn)", "viability (percent of control)": "123% (inactive)"}, {"smiles": "C[C@@]12OC(=O)[C@]1([C@@H](O)[C@@H]1C=CCCC1)NC(=O)[C@H]2CCCl", "Potency": "37.2 nM (active)"}, {"smiles": "CCNC(=O)C[C@@H]1N=C(c2ccc(Cl)cc2)c2cc(OC)ccc2-n2c(C)nnc21", "Potency": "3320 nM (active)"}, {"smiles": "CC(=Cc1csc(C)n1)[C@@H]1C[C@H]2O[C@@H]2CCC[C@H](C)[C@@H](O)[C@@H](C)C(=O)C(C)(C)[C@@H](O)CC(=O)O1", "viability (percent of control)": "15.6% (inactive)"}]}]}
